Most compounds without a hit are left out; they make up all but 19% or so of the library.
HT1080NT lethal: kills 2HG-producing HT-1080-NT fibrosarcoma cells; HT-1080-NT fibrosarcoma viability, CellTiter-Glo ATP luminescence, 48 h; Potency, µM (series often up to 46.1 µM), hits mostly cytotoxic; hit rate 1.6% among 360,000;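 note: NT is the 2HG producing partner of a matched IDH1 knockdown line; nearly all actives have a fitted effect of over 55% in size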
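A 48-hour cytotoxicity screen used HT-1080-NT cells plated 2 hours before compound delivery. ATP-based CellTiter-Glo luminescence measured viability, normalized to DMSO and no-cell controls.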
HT1080 IDH1KD tx: HT-1080 IDH1 knockdown cell toxicity (counter line) | hit rate 2% among 360,000 | HT-1080 IDH1 knockdown viability, ATP luminescence, 48 h | Potency, µM (doses to about 46.1 µM), hits mostly cytotoxic
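% activity derives from luminescence (CellTiter-Glo), normalised to DMSO and no-cell wells. HT-1080-IDH1KD cells, 750/well, had 48 h compound exposure at 37 °C.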
DT40 TDP1 CPT: DT40-hTDP1 cell growth loss with CPT | chicken DT40 Tdp1-/-;hTDP1 cells + 20 nM CPT, ATP luminescence, 48 h | Potency, µM (top dose mostly 46.2 µM), actives largely listed as inhibitors | hit rate 12% among 420,000 | AID 686979; note: nearly all actives have a fitted effect of over 55% in size
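Chicken DT40 Tdp1-/- cells complemented with human TDP1, 400 cells/well, exposed to compounds plus 20 nM camptothecin for at least 48 h at 37 C; viability read as ATP content by CellTiter-Glo luminescence.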
IL-1B inflam inh: blocks inflammasome-driven IL-1 beta release | THP-1 LPS/ATP IL-1B secretion, AlphaLISA, 16 h; hits give low values | activity change, % at 57.5 µM | hit rate 4.7% among 360,000 | AID 743279; in the data active = activity change below about -50%; inconclusive = mostly about -30% to -49%
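Secreted IL-1B measured by AlphaLISA bead assay after 16 h compound exposure of THP-1 cells; compounds (final up to 57.5 uM) added 1 h before LPS (250 ng/mL) and ATP (1.25 mM) stimulation; lower signal means less secretion.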
DT40 TDP1 no CPT: qHTS for Inhibitors of human tyrosyl-DNA phosphodiesterase 1 (TDP1): qHTS in cells in absence of CPT; DT40 Tdp1-/- hTDP1 cells, no CPT, ATP luminescence, 48 h; Potency, µM (series often up to 46.2 µM), hits mostly inhibitors; hit rate 15% among 420,000; note: nearly all actives have a fitted effect of over 55% in size
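Chicken DT40 Tdp1-/- cells complemented with human TDP1, screened without camptothecin (DMSO vehicle only), 400 cells/well. Compounds pin-transferred, cells incubated at 37 °C for at least 48 hr. Growth read as ATP-dependent luminescence (CellTiter-Glo, 30 min at RT).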
Numbers stand for hits; 0 = inactive; ? = inconclusive; - = no result given; [ ] = dose if it differs, or a comment. Unless noted, calls come from the whole dose curve; as a rule, active = well fitted curve in the direction sought with a large enough effect; inconclusive = small, poorly fitted or top-dose-only effect, or another doubt; inactive = no such curve, though single readings can be large; an effect the other way counts as inactive or inconclusive.

SMILES | HT1080NT lethal | HT1080 IDH1KD tx | DT40 TDP1 CPT | IL-1B inflam inh | DT40 TDP1 no CPT
Cn1c(N)c(C(=O)COC(=O)c2ccc(Br)o2)c(=O)n(C)c1=O | 0 | 0 | 0 | 0 | 0
O=C(N/N=C/c1cc([N+](=O)[O-])ccc1O)NC12CC3CC(CC(C3)C1)C2 | 0 | 0 | ? | 0 | ?
CC1(C(=O)NS(=O)(=O)c2ccccc2)CCN1C(=O)CC1CCCCC1 (centres undefined) | 0 | 0 | 0 | 0 | 0
Cc1ccc(NC(=O)c2ccc(S(=O)(=O)NCc3cccnc3)cc2)c(C)c1 | 0 | 0 | 0 | 0 | ?
Cc1ccccc1CN(C)CCS(=O)(=O)c1cc(Cl)ccc1Cl | 16.4µM | 13µM | ? | ? | ?
Cc1ccc(-n2nc3c(=O)n(C(C)C(=O)NCc4ccc(Cl)cc4)nc(C)c3c2C)cc1 (centres undefined) | 0 | 0 | ? | 0 | 0
CCOC(=O)C1(CCc2ccccc2)CCN(Cc2ccc(OC)cc2)CC1 | 0 | 0 | 0 | 0 | 0
CCOc1nc(NCCN2CCOCC2)nc(Nc2ccc([N+](=O)[O-])cc2)n1 | 0 | 0 | ? | 0 | ?
CC(C)(C)c1cc2nc(NCCc3ccc(S(N)(=O)=O)cc3)ccn2n1 | 0 | 0 | 0 | 0 | 0
O=S(=O)(NC1CCCCC1)c1ccc(Cl)s1 | 0 | 0 | ? | 0 | 0
CCOc1cc(-c2ccc(OC(=O)c3ccc(Cl)cc3)c(OC)c2)cc(=O)c2c(C)oc(C)c12 | - | - | 4.6µM | - | 5.2µM
O=C(Nc1ccccc1C(=O)Nc1ccc(Br)cn1)c1ccccc1Cl | 0 | 0 | 14.6µM | ? | ?
COC(=O)c1ccc(NC(=O)c2nc(SCc3ccccc3F)ncc2Cl)cc1 | - | - | ? | - | 17.8µM
CCCCCCNC(=O)N1C/C=C\C(c2ccc(OC)cc2)N(Cc2ccc(F)cc2)C(=O)C1 (centres undefined) | 0 | 0 | ? | 0 | 23µM
Cc1ccccc1Oc1ncnc(N)c1[N+](=O)[O-] | 0 | 0 | 0 | 0 | 0
COc1cccc(C(=O)Nc2ccc3nc(SCC(=O)N4CCOCC4)sc3c2)c1 | - | - | 14.6µM | - | 13µM
CCOC(=O)C1CCN(C(=O)c2ccc(S(=O)(=O)Nc3ccccc3OC)cc2)CC1 | 0[9.24 µM] | 0 | 9.2µM | 0 | ?
COc1cccc(N2CCN(C(=O)c3ccc4c(Cl)c5c(nc4c3)CCCC5)CC2)c1 | - | - | 20.6µM | - | 20.6µM
Cc1cc2ccccc2cc1C(=O)c1ccccc1 | 0 | 0 | 0 | 0 | 0
Cc1nn(C)c2ncc(C(N)=O)c(Oc3ccc(Cl)cc3)c12 | 0 | 0 | 0 | 0 | ?
O=C(Nc1ccncc1)Nc1ccccc1Cl | 0 | 0 | ? | 0 | ?
Cc1cc(NS(=O)(=O)c2ccc(Nc3nc(-c4ccc(C)c(C)c4)cs3)cc2)no1 | 0 | 0 | ? | -56 | ?
CCOc1ccc(CNCc2c(C(=O)O)c(C)n(Cc3ccc(C)cc3)c2C)cc1 | - | - | ? | - | 18µM
Cc1cc(C(=O)CN2C(=O)c3cccc(N)c3C2=O)c(C)n1Cc1cccs1 | 0 | 0 | ? | 0 | 20.6µM
CCCCN(CC)C(=O)CSc1nc2n[nH]c(C)c2c(=N)n1-c1cccc(OC)c1 | - | - | 23µM | - | 9.2µM
SMILES | HT1080NT lethal | HT1080 IDH1KD tx | DT40 TDP1 CPT | IL-1B inflam inh | DT40 TDP1 no CPT
CCOc1ccc(NS(=O)(=O)c2cc3c4c(c2)C(C)C(=O)N4CCC3)cc1 (centres undefined) | 0 | 0 | ? | 0 | ?
Cc1ccc(C(=O)NCCc2cc3ccc(C)c(C)c3[nH]c2=O)cc1[N+](=O)[O-] | 0 | 0 | 10µM | 0 | ?
CS(=O)(=O)N1CCC(Oc2cccc(C(=O)NCCCC3CCCC3)c2)CC1 | 0 | 0 | ? | ? | 21µM
Cc1nc(C)c(-c2csc(Nc3ccc(N)cc3)n2)s1 | 0 | 0 | ? | 0 | 16µM
COc1cc(/C=N/Nc2nn3cnnc3c3ccccc23)ccc1O | ? | 5.62µM | 7.31µM | 0 | ?
COc1cc(-c2nnc(SCC(=O)Nc3cccc(C#N)c3)o2)cc(OC)c1OC | - | - | 0 | - | 0
CC(C)C[C@H]1CN(CCCC[C@H]2CNC(=O)C(=O)N2CCc2ccc(O)cc2)C(=O)C(=O)N1CCC1CCCCC1 | 0 | 0 | 0 | 0 | 0
O=C1OC(c2ccccc2)c2ccc3ccccc3c21 (centres undefined) | 0 | 0 | ? | 0 | 0
Cn1ncc2c(=O)[nH]nnc21 | 0 | 0 | 0 | 0 | 0
O=C(c1ccoc1)N1CCOc2ccc(CN3CCC(Oc4cccnc4)CC3)cc2C1 | - | - | 0[9.04 µM] | - | 0
